# Results from the supplement of paper PMC8728848.
# This excerpt belongs to a sample that is enriched for the strongest signals.
# B1: GS7807Q-bfa-507-19-507 (Bacteroides fragilis) (protein)
# chain: ASCNKFDDLNTNPDAATKVTAPMLATKLILNITQQGSAKNFVYHSMLSKQIAWSENASDEQYNLFGRTDFDGYTILTNCQKMVDAANEGDKDSYAALAKFMKAYKLFYKSLEVGDIPYSDALKGEEGVQKPKYDTQKEVMRQVLEDLEEAYTLFSSGSDFDGDPIFGGDTENWKKTVVAFELKVLTHLCKKDTDADLKVKERFARLVSSGSLMTSNADNFQLVYSNKAGQLYPFYYTQNKHSDYLMMSSVIIDNLKKFNDYRMFYYASPAKAQTDKGIKDSEWDAYLSIDPSDSYSNISVLYGKGEFCLANLRYTRVPEGEPLMRLSYAEQNFILAEGAVRGWISEDASTYYKKGIEASMNFIADNTPDKEEYTHGRTITQEYIQEYLAQPVIQLSGDKEKDLEMILLQRYLASFLQHPYDAYYDYRRTGYPVLPINPSTNLNTEKNKIPTRWMYPEAEFSYNPDNANEAVQRQYNGSDDVNKLMWILQ
# Tests used:
# Assay in all cases: glycan array binding signal (z-score within array); higher = stronger binding
# Settings in all cases: glycan notation: IUPAC condensed, linker removed
# [1] = biological target: Gal(b1-4)GlcNAc(b1-3)Gal(b1-4)GlcNAc(b1-3)GalNAc
# How it was run: (§1)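 The binding signal is a Z-score computed within each array and averaged over linkers. Arrays of the same protein sequence at different concentrations or buffers were also averaged together. Data originate from 3228 arrays in the Consortium for Functional Glycomics database, kept only where the protein sequence was available.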
# [2] = biological target: Gal(b1-4)GlcNAc(b1-3)Gal(b1-4)GlcNAc(b1-3)[Gal(b1-4)GlcNAc(b1-3)Gal(b1-4)GlcNAc(b1-6)]GalNAc
# How it was run: as §1
# [3] = biological target: Gal(b1-4)GlcNAc(b1-3)Gal(b1-4)[Fuc(a1-3)]GlcNAc(b1-3)Gal(b1-4)[Fuc(a1-3)]GlcNAc
# How it was run: as §1
# GalNAc(a1-3)GalNAc = biological target: GalNAc(a1-3)GalNAc
# How it was run: as §1
# GalNAc(b1-3)GlcNAc = biological target: GalNAc(b1-3)GlcNAc
# How it was run: as §1
# GalNAc(b1-4)GlcNAc = biological target: GalNAc(b1-4)GlcNAc
# How it was run: as §1
# GalNAc3S(b1-4)GlcNAc3S = biological target: GalNAc3S(b1-4)GlcNAc3S
# How it was run: as §1
# [4] = biological target: GalNAc3S(b1-4)[Fuc(a1-3)]GlcNAc
# How it was run: as §1
# [5] = biological target: GlcA3S(b1-3)Gal(b1-4)GlcNAc(b1-3)Gal(b1-4)Glc
# How it was run: as §1
# [6] = biological target: GlcNAc(a1-4)Gal(b1-4)GlcNAc
# How it was run: as §1
# [7] = biological target: GlcNAc(a1-4)Gal(b1-4)GlcNAc(b1-3)Gal(b1-4)[Fuc(a1-3)]GlcNAc(b1-3)Gal(b1-4)[Fuc(a1-3)]GlcNAc
# How it was run: as §1
# [8] = biological target: GlcNAc(b1-3)Gal(b1-4)GlcNAc(b1-2)Man(a1-3)[GlcNAc(b1-3)Gal(b1-4)GlcNAc(b1-2)Man(a1-6)]Man(b1-4)GlcNAc(b1-4)[Fuc(a1-6)]GlcNAc
# How it was run: as §1
# [9] = biological target: GlcNAc(b1-3)Gal(b1-4)GlcNAc(b1-2)[GlcNAc(b1-3)Gal(b1-4)GlcNAc(b1-6)]Man(a1-6)[GlcNAc(b1-3)Gal(b1-4)GlcNAc(b1-2)Man(a1-3)]Man(b1-4)GlcNAc(b1-4)GlcNAc
# How it was run: as §1
# [10] = biological target: GlcNAc(b1-3)Gal(b1-4)GlcNAc(b1-3)Gal(b1-4)GlcNAc(b1-2)[GlcNAc(b1-3)Gal(b1-4)GlcNAc(b1-3)Gal(b1-4)GlcNAc(b1-6)]Man(a1-6)[GlcNAc(b1-3)Gal(b1-4)GlcNAc(b1-3)Gal(b1-4)GlcNAc(b1-2)Man(a1-3)]Man(b1-4)GlcNAc(b1-4)[Fuc(a1-6)]GlcNAc
# How it was run: as §1
# [11] = biological target: GlcNAc(b1-3)Gal(b1-4)GlcNAc(b1-3)Gal(b1-4)GlcNAc(b1-3)Gal(b1-4)GlcNAc(b1-3)Gal(b1-4)GlcNAc(b1-2)Man(a1-3)[GlcNAc(b1-3)Gal(b1-4)GlcNAc(b1-3)Gal(b1-4)GlcNAc(b1-3)Gal(b1-4)GlcNAc(b1-3)Gal(b1-4)GlcNAc(b1-2)Man(a1-6)]Man(b1-4)GlcNAc(b1-4)[Fuc(a1-6)]GlcNAc
# How it was run: as §1
# [12] = biological target: Man(a1-2)Man(a1-3)[Man(a1-6)]Man(a1-6)[Man(a1-2)Man(a1-3)]Man(b1-4)GlcNAc(b1-4)GlcNAc
# How it was run: as §1
# [13] = biological target: Man(a1-2)Man(a1-6)[Man(a1-3)]Man(a1-6)[Man(a1-2)Man(a1-2)Man(a1-3)]Man
# How it was run: as §1
# Man(a1-6)Man = biological target: Man(a1-6)Man
# How it was run: as §1
# [14] = biological target: Neu5Ac(a2-3)Gal(b1-3)GalNAc(b1-4)[Neu5Ac(a2-3)]Gal(b1-4)Glc
# How it was run: as §1
# [15] = biological target: Neu5Ac(a2-3)Gal(b1-3)[Fuc(a1-4)]GlcNAc(b1-3)Gal(b1-4)[Fuc(a1-3)]GlcNAc
# How it was run: as §1
# [16] = biological target: Neu5Ac(a2-3)Gal(b1-4)GlcNAc
# How it was run: as §1
# [17] = biological target: Neu5Ac(a2-3)Gal(b1-4)GlcNAc(b1-2)Man(a1-3)[GlcNAc(b1-4)][Neu5Ac(a2-3)Gal(b1-4)GlcNAc(b1-2)Man(a1-6)]Man(b1-4)GlcNAc(b1-4)GlcNAc
# How it was run: as §1
# [18] = biological target: Neu5Ac(a2-3)Gal(b1-4)GlcNAc(b1-2)Man(a1-3)[Neu5Ac(a2-3)Gal(b1-4)GlcNAc(b1-2)Man(a1-6)]Man(b1-4)GlcNAc(b1-4)GlcNAc
# How it was run: as §1
# [19] = biological target: Neu5Ac(a2-3)Gal(b1-4)GlcNAc(b1-2)[Neu5Ac(a2-3)Gal(b1-4)GlcNAc(b1-6)]Man(a1-6)[Neu5Ac(a2-3)Gal(b1-4)GlcNAc(b1-2)Man(a1-3)]Man(b1-4)GlcNAc(b1-4)GlcNAc
# How it was run: as §1
# [20] = biological target: Neu5Ac(a2-3)Gal(b1-4)GlcNAc(b1-3)GalNAc
# How it was run: as §1
# [21] = biological target: Neu5Ac(a2-3)Gal(b1-4)[Fuc(a1-3)]GlcNAc(b1-3)Gal(b1-4)GlcNAc
# How it was run: as §1
# [22] = biological target: Neu5Ac(a2-6)Gal(b1-4)GlcNAc(b1-2)Man(a1-3)Man(b1-4)GlcNAc(b1-4)GlcNAc
# How it was run: as §1
# [23] = biological target: Neu5Ac(a2-6)Gal(b1-4)GlcNAc(b1-2)[Neu5Ac(a2-6)Gal(b1-4)GlcNAc(b1-4)]Man(a1-3)[GlcNAc(b1-4)][Neu5Ac(a2-6)Gal(b1-4)GlcNAc(b1-4)Man(a1-6)]Man(b1-4)GlcNAc(b1-4)GlcNAc
# How it was run: as §1
# [24] = biological target: Neu5Ac(a2-6)Gal(b1-4)GlcNAc(b1-2)[Neu5Ac(a2-6)Gal(b1-4)GlcNAc(b1-6)]Man(a1-6)[Neu5Ac(a2-6)Gal(b1-4)GlcNAc(b1-2)Man(a1-3)][GlcNAc(b1-4)]Man(b1-4)GlcNAc(b1-4)GlcNAc
# How it was run: as §1
# [25] = biological target: Neu5Ac(a2-6)Gal(b1-4)GlcNAc(b1-3)Gal(b1-4)GlcNAc(b1-3)Gal(b1-4)GlcNAc(b1-2)Man(a1-3)[Neu5Ac(a2-6)Gal(b1-4)GlcNAc(b1-3)Gal(b1-4)GlcNAc(b1-3)Gal(b1-4)GlcNAc(b1-2)Man(a1-6)]GalNAc
# How it was run: as §1
# [26] = biological target: Neu5Ac(a2-6)Gal(b1-4)GlcNAc(b1-3)GalNAc
# How it was run: as §1
# [27] = biological target: Neu5Ac(a2-8)Neu5Ac(a2-8)Neu5Ac(a2-3)Gal(b1-4)Glc
# How it was run: as §1
binder,measurement,setting,value
B1,glycan array binding signal (z-score),[1],-0.268
same,glycan array binding signal (z-score),[2],-0.074
same,glycan array binding signal (z-score),[3],-0.174
same,glycan array binding signal (z-score),GalNAc(a1-3)GalNAc,-0.06
same,glycan array binding signal (z-score),GalNAc(b1-3)GlcNAc,-0.454
same,glycan array binding signal (z-score),GalNAc(b1-4)GlcNAc,3.09
same,glycan array binding signal (z-score),GalNAc3S(b1-4)GlcNAc3S,-0.279
same,glycan array binding signal (z-score),[4],-0.654
same,glycan array binding signal (z-score),[5],0.23
same,glycan array binding signal (z-score),[6],-0.604
same,glycan array binding signal (z-score),[7],3.02
same,glycan array binding signal (z-score),[8],2.43
same,glycan array binding signal (z-score),[9],1.65
same,glycan array binding signal (z-score),[10],2.73
same,glycan array binding signal (z-score),[11],-0.41
same,glycan array binding signal (z-score),[12],-0.639
same,glycan array binding signal (z-score),[13],0.113
same,glycan array binding signal (z-score),Man(a1-6)Man,0.531
same,glycan array binding signal (z-score),[14],-0.316
same,glycan array binding signal (z-score),[15],-0.38
same,glycan array binding signal (z-score),[16],-0.496
same,glycan array binding signal (z-score),[17],-0.905
same,glycan array binding signal (z-score),[18],-0.347
same,glycan array binding signal (z-score),[19],1.35
same,glycan array binding signal (z-score),[20],-0.737
same,glycan array binding signal (z-score),[21],-0.425
same,glycan array binding signal (z-score),[22],-0.09
same,glycan array binding signal (z-score),[23],0.481
same,glycan array binding signal (z-score),[24],0.863
same,glycan array binding signal (z-score),[25],3.17
same,glycan array binding signal (z-score),[26],0.841
same,glycan array binding signal (z-score),[27],-0.141
